SARS PLP yeast – inhibitors of SARS-CoV papain-like protease in yeast; S. cerevisiae expressing SARS-CoV PLpro, growth rescue; Potency, µM (highest dose often 32.9 µM), for inactives: at the highest dose activity, positive = growth rescue, hits mostly activators; 330,000 compounds, 0.19% hits; AID 485353; also: 0% is about no effect; nearly all actives have a fitted effect of over 55% in size
Pf growth 48h – inhibits P. falciparum growth in the first generation, 48 h | AID 504832 | P. falciparum luciferase growth in erythrocytes, 48 h | Potency, µM (titrated, usually from 28.7 µM), for the others: at the highest dose activity change, negative = inhibition, hits mostly inhibitors | 310,000 compounds, 5.9% hits; active = well fitted inhibition curve with a large enough effect; inconclusive = small, poorly fitted or top-dose-only effect, or another doubt; inactive = no such curve, though single readings can be large or run the other way; also: % is scaled to controls: 0 for no effect and ±100 for the full control effect
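Luminescence readout; reporter = integrated firefly luciferase in P. falciparum. RBC culture at 2% hematocrit, 0.1% parasitemia final, 37 C/5% CO2; decreased signal taken as growth inhibition.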
NS1 inh – blocks influenza NS1 protein function | Potency, µM (series often up to 46.1 µM), for inactives: top-dose activity, positive = more growth | 270,000 compounds, 0.4% hits; also: actives are rising curves; nearly all actives have a fitted effect of over 50% in size
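In this qHTS, NS1 from influenza A is expressed in budding yeast, where it slows growth. Cells are switched from glucose to 2% galactose medium (pH 6.0, -URA), treated with compound, and growth recovery is read at OD600.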
Pf growth 96h – P. falciparum growth inhibition at 96 hours | P. falciparum luciferase reporter growth, 96 h | Potency, µM (highest dose often 28.7 µM), without a hit: top-dose activity change, negative = inhibition, hits mostly inhibitors | 320,000 compounds, 6.9% hits; active = well fitted inhibition curve with a large enough effect; inconclusive = small, poorly fitted or top-dose-only effect, or another doubt; inactive = no such curve, though single readings can be large or run the other way; also: % is scaled to controls: 0 for no effect and ±100 for the full control effect
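Delayed-death screen, second-generation endpoint: infected erythrocytes, 2% hematocrit, 0.05% parasitemia final; 96 hours at 37 C, 5% CO2; luciferase detection reagent; luminescence decrease equals reduced growth.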
Starred values were filed as active, the others as inactive; ? = inconclusive; nt = no result shown; [ ] = remark or other dose. Rows were chosen to be rich in hits. Some 10% of all compounds tested hit in one or more screens of this group. Unless noted, calls follow the shape of the full dose curve. Potency is read from the fitted curve at half-maximal effect.

SMILES	SARS PLP yeast	Pf growth 48h	NS1 inh	Pf growth 96h
COc1ccc(N=C2SCC(c3ccccc3)=NN2C)cc1	-1.3%	2.62µM*	-8.3%	11.8%
COC(=O)c1ccccc1NC(=O)CN1CCc2ccccc2C1	-6.9%	12.5%	-24.7%	-25.7%
COc1ccc(Nc2nnc(-c3ccccc3)c3ccccc23)cc1C(=O)N1CCCCC1	-4.5%	9.28µM*	-33.2%	1.17µM*
COC(=O)c1ccc(-c2ccc(CNCC(O)c3ccccc3)o2)cc1 (stereo unspecified)	-12.9%	2.62µM*	-43.7%	11.7µM*
Cc1ccc(O)c(C(=O)c2cnc3c(c2)CN(C)C(=O)N3)c1	-1.1%	?	10.5%	nt
O=C(CN1C2=NCCCN2c2ccccc21)c1cccc(Br)c1	-4.9%	?	15.5%	?
CCN(CC)C(=O)CC(c1ccc(N(C)C)cc1)c1c(O)cc(OC)cc1OC (stereo unspecified)	0.3%	?	-21.0%	?
Cc1ccc(-n2nc3ccc(N)cc3n2)cc1	-10.9%	57.9%	1.5%	22.3%
CC(C)NC(=O)c1ccc2c(=O)n(CC3CCCO3)c(=S)[nH]c2c1 (stereo unspecified)	0.3%	-15.7%	nt	9.28µM*
CC(Oc1ccccc1)C(=O)Nc1ccc(F)c(S(=O)(=O)N2CCOCC2)c1 (stereo unspecified)	2.7%	-10.4%	nt	?
C=CCc1cc(OC)c(O)c(C(=O)NCCO)c1	nt	1.5%	nt	-12.0%
COc1cc(OC)c(NC(=O)CN(C)S(=O)(=O)c2ccc(-c3ccc(=O)[nH]n3)s2)cc1Cl	?	2.33µM*	16.5%	7.6%
Cc1nnc(NC(=O)CCC(=O)NC2CCCCCCC2)s1	0.3%	31.5%	11.6%	18.1%
COc1ccccc1CNC(=O)CSc1nc(-c2ccccc2)cn1N	0.6%	-0.5%	5.3%	nt
CCOC(=O)C1(Cc2ccc(Cl)cc2)CCN(Cc2cn(CC)nc2C)CC1	0.1%	-13.9%	-5.4%	-25.6%
COc1ccc(-c2ccc(C)cc2)cc1[C@H]1[C@@H]2C=CCC[C@@]2(C)C(=O)N1Cc1ccccc1	-2.4%	11.7µM*	1.8%	?
CCc1c(C#N)c(SCCC(=O)Nc2ccc(F)cc2)nc2c1C(=O)CC(C)(C)C2	-9.1%	?	-4.5%	nt
CNc1ccc(C(=O)N2CCN(S(=O)(=O)c3ccc4c(c3)OCCCO4)CC2)cc1[N+](=O)[O-]	-5.4%	?	-25.5%	11.7µM*
COc1ccc(NC(=O)Cc2c(SC)c3ccccc3n2Cc2ccccc2)cc1	-6.3%	11.7µM*	-2.2%	7.38µM*
CCOc1ccccc1Nc1nc(-c2sc(NC(=O)c3cccc(Cl)c3)nc2C)cs1	-1.5%	6.57µM*	-0.5%	4.65µM*
CC(=O)NC(CC(=O)OCC(=O)N1CCN(S(=O)(=O)c2ccc(Cl)cc2)CC1)c1ccccc1 (stereo unspecified)	0.3%	4.5%	nt	-12.2%
CN(C(=O)CSc1nnnn1C)C1(C#N)CCCCC1	1.5%	-11.2%	nt	22.2%
CC(C(=O)N1CCc2ccccc21)N(C)CC(=O)Nc1ccccc1Cl (stereo unspecified)	5.3%	?	nt	16.5µM*
CCCc1cc(=O)oc2c(C)c(OCC(=O)Nc3cccnc3)ccc12	-4.6%	3.29µM*	-3.2%	2.33µM*
Cc1ccccc1C(C)NC(=O)COC(=O)Cn1cc(C(F)(F)F)ccc1=O (stereo unspecified)	-12.3%	-0.5%	nt	-5.0%
SMILES	SARS PLP yeast	Pf growth 48h	NS1 inh	Pf growth 96h
CC(CN1CCOCC1)C(=O)O (stereo unspecified)	-11.3%	-25.0%	1.0%	9.28µM*
CCOC(=O)C(CCCCCCC(NC(C)=O)(C(=O)OCC)C(=O)OCC)(NC(C)=O)C(=O)OCC	-0.3%	2.1%	-0.6%	-24.7%
O=C(NCc1nc2ccccc2[nH]1)C1=C[C@@H](c2ccc(Br)cc2)C[C@@H](OCc2ccc(CO)cc2)O1	-1.8%	?	3.8%	?
Cc1ccc(-c2nc(-c3cccnc3)sc2CC(=O)Nc2ccc3nc(C)sc3c2)cc1	1.5%	?	11.8%	13.1µM*
CCCNC(=O)OC[C@H]1O[C@H](CCO/N=C/c2ccc(C(=O)N3[C@H](c4ccc(C)cc4)[C@@H](C)CC[C@H]3C(=O)OC)cc2)C=C[C@@H]1Oc1ccc(OC)cc1	6.7%	?	9.5%	2.08µM*
CN(C)C(=O)c1ccc(-c2nnc(NCc3ccccc3)c3ccccc23)cc1	?	13.1µM*	-3.7%	2.94µM*
CCc1ccc(/C=C2/SC(N3CCOCC3)=NC2=O)cc1	-1.9%	?	-9.6%	2.0%
CC1=C(C(=O)Nc2ccccc2C(=O)NCc2ccccc2)SCCO1	-15.6%	?	-36.6%	?
Cc1ccc2nc(/C(C#N)=C\c3ccc([N+](=O)[O-])o3)[nH]c2c1	-30.9%	10.4µM*	-138.5%	?
O=C(COc1ccccc1Cl)Nc1ccc(Cl)cn1	2.0%	187.9%	-16.2%	10.4µM*
CN(C)CCCNC(=O)/C(=C\c1ccc(-c2ccc(Br)cc2)o1)NC(=O)c1ccccc1	11.6%	10.4µM*	2.2%	?
O=C(c1cc([N+](=O)[O-])ccc1N1CCN(S(=O)(=O)c2ccc(Cl)c(Cl)c2)CC1)N1CCOCC1	-7.2%	?	-0.1%	?
Oc1ccccc1/C=N/n1c2ccccc2c2ccccc21	-2.4%	?	23.1%	2.62µM*
Cc1cc(C(=O)NN=C2CCCCCC2)c(C)o1	-1.3%	-2.9%	-49.9%	40.0%
FC(F)(F)c1ccccc1-n1ccnc1	nt	?	-11.8%	-12.8%
O=S(=O)(c1ccc(-c2ccccc2)cc1)N1CCOCC1	nt	-9.8%	14.0%	nt
CS(=O)(=O)N(CC(=O)Nc1ccc(CC#N)cc1)c1ccc(C23CC4CC(CC(C4)C2)C3)cc1	-7.4%	10.4µM*	-9.9%	?
O=[N+]([O-])c1ccc2c(c1)c(S(=O)(=O)O)cc1nonc12	nt	nt	-5.3%	nt
COc1ccc2oc(=O)c(-c3nc4ccccc4o3)cc2c1	-17.4%	35.4%	-7.3%	52.0%
COC(=O)c1ccc(C(C(=O)NC2CCCCC2)N(Cc2ccc(F)cc2)C(=O)Cc2cccs2)cc1 (stereo unspecified)	2.7%	11.7µM*	11.1%	?
C=CCn1c(=NC(=O)c2ccc(S(=O)(=O)N3CCCc4ccccc43)cc2)sc2cc(S(N)(=O)=O)ccc21	11.3%	5.22µM*	?	4.65µM*
Cc1ccc(OCC(=O)N/N=C2\CCOc3c(C)cccc32)cc1	-0.2%	7.2%	-3.5%	69.5%
CN1C(=O)C2(Nc3ccccc3-c3nc4ccccc4n32)c2ccccc21 (stereo unspecified)	0.1%	8.28µM*	-37.3%	-7.6%
COc1c(Cl)cc(Cl)cc1/C=C/C(=O)c1ccc(NC(=O)c2cccs2)cc1	0.6%	5.22µM*	8.0%	-12.2%

Screening data: PubChem, National Center for Advancing Translational Sciences (NCATS)
